# Compound activity (PubChem)
# NadD block = blocks S. aureus nicotinate mononucleotide adenylyltransferase; inhibition, % at 20 µM; AID 602399; purified NadD enzyme, colorimetric absorbance read-out; 360,000 tested, 0.78% active; in the data active = inhibition above about 26%
# APOBEC3A inh = blocks human APOBEC3A ssDNA deamination; P31941; recombinant A3A, FAM/TAMRA ssDNA deamination fluorescence; inhibition, % at 20 µM; 330,000 tested, 0.41% active; AID 493011;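 active = at least 40% inhibition at 20 µM here, with at most 30% in a related deaminase screen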;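 also: plate controls were A3A with DMSO for no effect and wells lacking A3A enzyme for full effect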
# Target sequence (P31941 whole entry, looked up): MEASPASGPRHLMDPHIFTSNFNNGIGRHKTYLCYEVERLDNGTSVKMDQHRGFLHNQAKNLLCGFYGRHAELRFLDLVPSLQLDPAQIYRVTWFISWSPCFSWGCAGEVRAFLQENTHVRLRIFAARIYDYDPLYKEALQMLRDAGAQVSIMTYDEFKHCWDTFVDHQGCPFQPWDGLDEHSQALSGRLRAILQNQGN
# APOBEC3G inh = blocks human APOBEC3G single-stranded DNA deamination; Q9HC16; recombinant A3G, ssDNA deamination FAM/TAMRA fluorescence; inhibition, % at 20 µM; 330,000 tested, 0.28% active; AID 493012;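 active = inhibition of at least 40% at 20 µM, with no more than 30% in the related APOBEC3A deaminase screen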;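 also: plate controls were DMSO wells with A3G for no effect and wells lacking A3G enzyme for full effect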
# Target sequence (Q9HC16 whole entry, looked up): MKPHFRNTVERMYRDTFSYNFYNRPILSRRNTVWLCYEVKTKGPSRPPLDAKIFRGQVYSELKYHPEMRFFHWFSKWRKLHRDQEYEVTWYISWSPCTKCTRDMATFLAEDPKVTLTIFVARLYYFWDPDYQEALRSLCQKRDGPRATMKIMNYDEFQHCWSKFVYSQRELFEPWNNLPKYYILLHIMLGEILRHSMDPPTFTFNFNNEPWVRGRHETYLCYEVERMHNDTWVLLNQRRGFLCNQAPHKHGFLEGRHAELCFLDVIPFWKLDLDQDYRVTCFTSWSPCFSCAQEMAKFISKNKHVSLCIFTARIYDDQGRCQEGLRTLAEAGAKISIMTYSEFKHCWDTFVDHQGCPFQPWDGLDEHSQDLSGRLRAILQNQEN
# H9c2 protect = protects H9c2 cardiomyocytes from peroxide injury. H2O2 injury protection, ATPLite, 2 h. protection from H2O2 cell death, % at 20 µM. 360,000 tested, 0.63% active. AID 588492;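 active = compounds giving at least 50% protection of heart cells from peroxide-induced death in the single-dose screen, raw or plate-pattern-corrected value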;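 also: 0% = DMSO wells with peroxide and 100% = DMSO wells without peroxide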
# H9c2 TAG inh = inhibitors of triacylglycerol accumulation; inhibition, % at 12.5 µM; AID 651582; H9c2 cells, Nile Red lipid (TAG) fluorescence; cells loaded with 200 µM oleic acid; 230,000 tested, 0.66% active;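 active = pattern-corrected inhibition of lipid staining of at least 50% with the nuclear-stain viability signal not falling by more than 50%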;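 also: 0% = DMSO wells and 100% = triacsin C control wells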
# PfG6PD inh = PfG6PD (Plasmodium falciparum) enzyme inhibition | PfGluPho enzyme, NADPH resazurin-diaphorase fluorescence | AID 504690 | 350,000 tested, 0.78% active | inhibition, % at 20 µM;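 active = inhibition reaching at least a set limit at 20 µM in the primary screen, cut at about 59% in these data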;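 also: 0% = DMSO wells with substrate and 100% = DMSO wells lacking glucose-6-phosphate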
# NadD conf = NadD (S. aureus) inhibition, single concentration confirmation | shares compounds with NadD block | purified S. aureus NadD, colorimetric enzyme assay | inhibition, % at 20 µM | 2,000 tested, 13% active | AID 624309; in the data active = inhibition mostly above about 42%, no sharp cut-off; inactive = mostly below about 42%
# * hit, by the source's call; . = no result given. An excerpt weighted towards active compounds, which were near 2.9% of everything screened.
SMILES,NadD block,APOBEC3A inh,APOBEC3G inh,H9c2 protect,H9c2 TAG inh,PfG6PD inh,NadD conf
CCOc1cc(/C=N\NC(=O)c2ccc(NC(=O)C(C)(C)C)cc2)ccc1OC(=O)c1ccc(C)cc1,10,-5,-6,-11,26,0,.
C#CCOCCOCCOCCNc1nc(N2CCN(C(=O)CCCCCCCCCCNC(=O)[C@H](CO)n3cc(CCCCCN)nn3)CC2)nc(N2CCN(C(=O)CCCCCCCCCCNC(=O)[C@H](CCCN=C(N)N)n3cc(C[C@@H](C)CC)nn3)CC2)n1,.,-24,1,.,.,.,.
C=CCn1c(C)cc(-c2csc(NC(=O)C3CCN(c4ncnc5sc(C)c(C)c45)CC3)n2)c1C,32*,.,.,-10,9,-6,27
COC(=O)c1ccc(Cn2nnc3c(=O)[nH]c(C4CCCN(S(=O)(=O)c5ccc(C)cc5)C4)nc32)cc1 (stereo unspecified),29*,-5,-3,31,.,-1,2
CCCSc1ccc([C@H]2N[C@@](CC(C)C)(C(=O)OC)[C@H]3C(=O)N(CC)C(=O)[C@@H]23)cc1,-2,-1,-3,0,6,-1,.
O=C(C1=C(O)C(=O)N(c2nc3ccc(Cl)cc3s2)C1c1ccco1)c1ccco1 (stereo unspecified),56*,88,41,5,14,12,51*
COc1ccc(C2CC(c3ccccc3)=NN2C(=O)CN2N=NC3C(=O)N(c4cccc(F)c4)C(=O)C32)cc1 (stereo unspecified),40*,-1,-2,2,-20,-6,8
CC(Nc1nc(=S)nc(Nc2ccc(F)cc2)[nH]1)c1ccccc1 (stereo unspecified),31*,-6,-4,10,.,37,37
CCCNS(=O)(=O)c1ccc(CCC(=O)Nc2cc(Cl)ccc2Oc2ccccc2)cc1,0,.,.,-13,46,3,.
CC(=O)Nc1ccc(S(=O)(=O)/N=C2\SCCN2S(=O)(=O)c2ccc(NC(C)=O)cc2)cc1,58*,-1,-4,13,12,14,48
CCN1C(=O)[C@H]2[C@@H](c3ccc(-c4ccc(F)cc4)c(OC)c3)N[C@@](CC(C)C)(C(=O)OC)[C@H]2C1=O,.,-1,2,.,.,.,.
COC(=O)c1c(NC(=O)c2ccc(C)c(S(=O)(=O)Nc3ccccc3C)c2)sc2c1CCCC2,22*,1,1,-11,.,4,-7
Nc1ncc2c(n1)-c1cc(Cl)ccc1SC2,29*,5,-14,5,-10,-3,5
O=C(O)CCCCCn1c(SCC(=O)c2ccc(O)c(O)c2)nc2ccsc2c1=O,-2,-3,-6,17,.,-23,.
CC(C)(C)n1nnnc1C(c1cc2ccccc2o1)N1CCN(C(=O)OCc2ccccc2)CC1 (stereo unspecified),5,.,.,.,.,.,.
Cc1cc2nc(/C=C/c3nc4cc(C)c(C)cc4[nH]3)[nH]c2cc1C,31*,.,.,7,.,-5,-17
CC1CCCCN1CC(O)COCc1ccc(Cl)cc1 (stereo unspecified),-2,-5,-7,4,.,-14,.
O=c1cc(CSc2nc(NCc3ccc(Cl)cc3)c3ccccc3n2)nc2ccc(Cl)cn12,33*,.,.,4,45,-5,15
Cc1cccc(N(CC(=O)NC2CCCC2)C(=O)c2cc3cc4cccc(C)c4nc3s2)c1C,40*,-2,-5,9,.,19,10
O=c1[nH]c(CN2CCN(c3ccccc3)CC2)nc2scc(-c3ccccc3)c12,7,3,-3,-5,-3,3,.
Cc1ccc(-c2csc(Cc3nc(-c4ccc5c(c4)CCC(=O)N5)cs3)n2)cc1,33*,-7,-6,-3,.,7,19
O=C1NC(=O)/C(=C/c2ccc(-c3cccc([N+](=O)[O-])c3)o2)S1,45*,-4,-3,-2,.,-9,5
COc1cc(SC)ccc1C(=O)NCC1CCCCC1,-8,-1,-7,-8,.,6,.
O=C(Nc1ccc([N+](=O)[O-])cc1)c1cc(Cl)sc1Cl,-5,-6,-7,-6,.,18,.
CCOc1ccc(N2CSC3=C(C#N)C(c4ccco4)CC(=O)N3C2)cc1 (stereo unspecified),-2,84,85,1,.,4,.
SMILES,NadD block,APOBEC3A inh,APOBEC3G inh,H9c2 protect,H9c2 TAG inh,PfG6PD inh,NadD conf
c1ccc(-c2csc3ncnc(N4CCN(Cc5ccc6c(c5)OCO6)CC4)c23)cc1,-3,-5,-10,2,.,15,.
Cc1ccc(NC(=O)CN2C(=O)S/C(=C\c3cccn3-c3cccc(C(=O)O)c3)C2=O)c(C)c1,40*,26,15,-2,14,-40,5
CCc1ccc(NC(=O)C(C)OC(=O)c2ccc(NS(=O)(=O)c3ccc(C)c([N+](=O)[O-])c3)cc2)cc1 (stereo unspecified),45*,10,-3,-24,.,-46,46*
CC1=NN(c2ccc(C)c(C)c2)C(=O)C1C(c1cccc(O)c1)C1C(=O)N(c2ccc(C)c(C)c2)N=C1C (stereo unspecified),37*,-3,-1,-4,4,-29,61*
Cc1ccccc1N1CCN(CCN2C(=O)CC(=C3c4ccccc4-c4ccccc43)C2=O)CC1,31*,2,1,-4,.,3,39
CC(=O)C1=CCC(c2ccc(Cl)cc2)N(S(=O)(=O)c2ccccc2)C1 (stereo unspecified),-12,.,.,-2,.,.,.
O=C(NCc1cccc(OC(F)(F)F)c1)c1cccc2c1C(=O)c1ccc(-c3ccc(F)cc3OCc3ccccc3)cc1S2(=O)=O,48*,3,1,-6,48,9,33
O=C(COC(=O)c1ccc(Br)o1)Nc1nc2c(F)c(F)c(F)cc2s1,34*,-1,6,-3,-3,-23,28
Cc1noc(NS(=O)(=O)c2ccc(NC(=O)c3cc4ccccc4o3)cc2)c1C,-2,0,7,-1,-1,-2,.
COCCn1c(=NC(=O)c2sc3ccccc3c2Cl)sc2cc(S(N)(=O)=O)ccc21,29*,1,1,0,.,-7,17
COCCn1c(=NC(=O)c2cc(-c3cccs3)nc3ccccc23)sc2cc(S(N)(=O)=O)ccc21,52*,-9,-11,42,.,1,57*
CC1CCN(C(=O)CN(c2ccc3c(c2)OCCO3)S(=O)(=O)c2ccccc2)CC1,-7,4,4,14,.,6,.
CCN1CCN(Cc2ccc(NC(=O)c3ccc(C)c(NC(=O)c4cc(-c5ccc(Br)cc5)n[nH]4)c3)cc2C(F)(F)F)CC1,32*,-3,-6,-5,66*,3,-9
O=C(Nc1nc(C2C3CC4CC(C3)CC2C4)cs1)c1cc2cc([N+](=O)[O-])ccc2oc1=O (stereo unspecified),35*,0,-5,6,-7,-15,4
CCOc1ccc2oc(C(=O)OCC(=O)N(CC(C)C)c3c(N)n(Cc4ccccc4)c(=O)[nH]c3=O)c(C)c2c1,40*,.,.,0,9,-95,34
CC1CCc2c(sc(Nc3nc4c(F)cccc4s3)c2C(N)=O)C1 (stereo unspecified),36*,-1,0,-9,.,54,8
Cc1ccc(-c2csc3ncnc(SCc4ccc(C(=O)O)cc4)c23)cc1,32*,-1,-3,16,.,-26,44
COc1cccc(-c2cc3nc(Nc4ccc(OC)c(OC)c4)n(C)c(=O)c3s2)c1,2,.,.,44,14,.,.
O=C(NC(Sc1ccc(Cl)cc1)C(=O)O)c1ccccc1 (stereo unspecified),3,.,.,0,-2,-14,.
